# Source: PubChem BioAssay
# Active and inactive are the calls of the source.
# Legend:
# [1] = E. coli DRC41 culture turbidity changes, primary screen, E. coli filamentation inducer project, strain DRC41, OD650, 48 h (AID 1152);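 further: E. coli MC1000 strain DRC41 lacking acrAB efflux pump and sulA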; settings: E. coli DRC41 (acrAB sulA), higher = more signal, called active from +8 up or from −8 down
# [2] = small-molecule binders of probe aLefty1, primary screen, biochemical, small-molecule microarray, 635/667 nm fluorescence (AID 1153); settings: higher = more signal;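 further: score merges spot fluorescence with signal-to-noise ratio from the scanned slide images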
# [3] = PSAC antagonists in infected red cells, primary screen, cell-based, P. falciparum Indochina, OD700, 1 h (AID 1154); settings: P. falciparum Indochina infected RBC osmotic lysis, higher = more signal, called active from +8 up or from −8 down
# [4] = PSAC antagonists in infected red cells, primary screen, cell-based, P. falciparum Indochina, OD700, 2 h (AID 1155);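 further: lysis reports solute entry through the parasite surface anion channel PSAC; channel blockers reduce lysis of infected cells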; settings: P. falciparum Indochina infected erythrocytes, osmotic lysis OD700; higher = more signal, called active from +8 up or from −8 down
# [5] = osmotic lysis modulators in infected erythrocytes, primary screen, PSAC antagonist project, cell-based, P. falciparum Indochina, OD700, 3 h (AID 1156); settings: higher = more signal, called active from +8 up or from −8 down
# [6] = PSAC antagonists in infected red cells, primary screen, cell-based, P. falciparum Indochina, OD700, 18 h (AID 1157); settings: P. falciparum Indochina infected erythrocytes, osmotic lysis OD700, 18 h; higher = more signal, called active from +8 up or from −8 down
# [7] = modulators of S6 phosphorylation in cells, primary screen, cell-based, A549, cytoblot, luminescence, serum-stimulated (AID 1158); settings: A549 phospho-S6 cytoblot, 5 h, higher = more signal;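 further: serum-stimulated A549 lung adenocarcinoma cells; signal is phosphorylated S6 detected by cytoblot immunostaining with HRP secondary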
# [8] = target: NADPH oxidase 2 (Homo sapiens) (UniProt P04839); assay: NOX2-dependent H2O2 signal modulators, primary screen, NOX inhibitor project, cell-based, HEK293-NOX2, PMA-stimulated, Amplex Red fluorescence (AID 1159); settings: 45 min, higher = more signal, called active from +8 up or from −8 down; further: test concentration not given here
# NADPH oxidase 2 (Homo sapiens), sequence (P04839 whole entry, looked up): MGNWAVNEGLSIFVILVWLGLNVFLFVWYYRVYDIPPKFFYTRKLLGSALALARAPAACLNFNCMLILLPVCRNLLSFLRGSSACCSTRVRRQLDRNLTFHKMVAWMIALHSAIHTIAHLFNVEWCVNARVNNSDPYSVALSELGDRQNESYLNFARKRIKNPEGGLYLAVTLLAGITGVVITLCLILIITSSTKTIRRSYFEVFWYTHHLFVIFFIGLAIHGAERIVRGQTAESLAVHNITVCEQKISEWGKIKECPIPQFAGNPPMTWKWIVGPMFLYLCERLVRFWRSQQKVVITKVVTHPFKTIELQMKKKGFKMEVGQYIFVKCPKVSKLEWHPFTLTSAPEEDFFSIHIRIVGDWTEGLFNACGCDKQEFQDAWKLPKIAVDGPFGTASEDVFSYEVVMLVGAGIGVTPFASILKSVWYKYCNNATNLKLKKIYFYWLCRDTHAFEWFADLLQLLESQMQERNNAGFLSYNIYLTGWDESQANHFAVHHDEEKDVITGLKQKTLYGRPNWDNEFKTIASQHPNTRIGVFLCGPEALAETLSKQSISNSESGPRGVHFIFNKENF
# [9] = target: NADPH oxidase 4 (Homo sapiens) (UniProt Q9NPH5); assay: NOX4-dependent H2O2 signal modulators, primary screen, NOX inhibitor project, cell-based, HEK293-NOX4, tetracycline-induced, Amplex Red fluorescence (AID 1160); settings: 45 min, higher = more signal, called active from +8 up or from −8 down
# NADPH oxidase 4 (Homo sapiens), sequence (Q9NPH5 whole entry, looked up): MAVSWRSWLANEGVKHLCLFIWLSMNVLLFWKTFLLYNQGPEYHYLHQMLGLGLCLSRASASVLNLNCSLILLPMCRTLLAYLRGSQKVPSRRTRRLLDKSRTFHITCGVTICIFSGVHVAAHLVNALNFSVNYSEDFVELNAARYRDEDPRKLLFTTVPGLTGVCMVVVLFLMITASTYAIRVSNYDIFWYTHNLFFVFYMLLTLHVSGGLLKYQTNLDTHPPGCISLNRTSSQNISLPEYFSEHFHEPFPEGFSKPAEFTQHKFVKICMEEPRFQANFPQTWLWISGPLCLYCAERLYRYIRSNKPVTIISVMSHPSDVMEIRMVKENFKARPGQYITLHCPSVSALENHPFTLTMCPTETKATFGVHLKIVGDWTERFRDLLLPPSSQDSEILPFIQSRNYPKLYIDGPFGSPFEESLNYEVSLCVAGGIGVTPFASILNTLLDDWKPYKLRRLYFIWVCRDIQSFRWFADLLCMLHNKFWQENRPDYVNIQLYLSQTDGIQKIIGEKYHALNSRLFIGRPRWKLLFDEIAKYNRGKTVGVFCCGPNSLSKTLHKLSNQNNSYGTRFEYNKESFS
# [10] = target: NADPH oxidase 5 (Homo sapiens) (UniProt Q96PH1); assay: NOX5-dependent H2O2 signal modulators, primary screen, NOX inhibitor project, cell-based, HEK293-NOX5, Amplex Red fluorescence (AID 1161); settings: HEK293-NOX5, ionomycin, 45 min, higher = more signal
# NADPH oxidase 5 (Homo sapiens), sequence (Q96PH1 whole entry, looked up): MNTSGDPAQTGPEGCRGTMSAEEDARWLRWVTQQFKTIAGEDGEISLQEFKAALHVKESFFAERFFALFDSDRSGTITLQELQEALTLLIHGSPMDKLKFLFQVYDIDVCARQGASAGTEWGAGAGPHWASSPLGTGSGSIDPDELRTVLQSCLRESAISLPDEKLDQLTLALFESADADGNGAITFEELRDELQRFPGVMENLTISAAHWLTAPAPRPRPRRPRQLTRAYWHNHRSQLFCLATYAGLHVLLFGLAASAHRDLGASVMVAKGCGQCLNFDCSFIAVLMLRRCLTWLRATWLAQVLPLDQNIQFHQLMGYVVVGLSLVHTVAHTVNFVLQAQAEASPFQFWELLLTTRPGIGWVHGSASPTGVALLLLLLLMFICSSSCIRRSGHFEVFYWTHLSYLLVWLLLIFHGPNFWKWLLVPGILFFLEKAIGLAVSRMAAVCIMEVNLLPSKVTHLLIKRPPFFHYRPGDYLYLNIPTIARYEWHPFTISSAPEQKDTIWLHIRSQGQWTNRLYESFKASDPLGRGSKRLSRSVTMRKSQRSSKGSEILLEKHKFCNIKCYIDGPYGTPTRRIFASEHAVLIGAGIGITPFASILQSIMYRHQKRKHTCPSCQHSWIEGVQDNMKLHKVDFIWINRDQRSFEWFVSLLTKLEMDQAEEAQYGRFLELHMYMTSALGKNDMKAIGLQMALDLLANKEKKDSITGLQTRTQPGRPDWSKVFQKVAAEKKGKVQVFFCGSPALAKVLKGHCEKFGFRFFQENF
SMILES,z-score [1],composite z-score [2],z-score [3],z-score [4],z-score [5],z-score [6],z-score [7],z-score [8],z-score [9],z-score [10]
COCCCNC(=O)[C@@]1(Sc2ccc(C)cc2)CC(=O)N(C2CCCCC2)[C@@H]1c1ccc(CO)cc1,-0.204 (inactive),0.0209,0.309 (inactive),0.17 (inactive),0.0051 (inactive),0.326 (inactive),0.0394,0.175 (inactive),-0.512 (inactive),-1.3
COCCOC(=O)N1C(=O)[C@@]2(c3cc(C#CC4=CCCCC4)ccc31)[C@H](C(=O)N1CCCCCCC1)[C@H]1C(=O)O[C@H](c3ccccc3)[C@H](c3ccccc3)N1[C@@H]2c1ccc(O)cc1,1.63 (inactive),0.93,-0.43 (inactive),-1.2 (inactive),-1.27 (inactive),-1.96 (inactive),2.44,0.67 (inactive),0.257 (inactive),0.871
C=C(COC)C(=O)CC[C@@H](OC(=O)c1cccnc1)c1ccc(OCCO)cc1,-0.717 (inactive),0.235,7.63 (inactive),2.3 (inactive),-1.61 (inactive),1.21 (inactive),-0.482,0.838 (inactive),0.211 (inactive),-2.85
[N-]=[N+]=Nc1ccccc1C[C@]1(C(=O)N2CCOCC2)N=C(c2ccc(OCCCO)cc2)O[C@H]1c1ccccc1,1.61 (inactive),-0.007,20.5 (active),4.95 (inactive),2.84 (inactive),1.43 (inactive),0.251,0.265 (inactive),0.719 (inactive),-1.47
NC(=O)N1C(=O)C2C(C1=O)C1C=C(CCCO)C2C(c2cccs2)N1Cc1cccc(OC(F)(F)F)c1 (stereo not given),-0.19 (inactive),0.135,8.85 (active),1.42 (inactive),-0.569 (inactive),0.872 (inactive),0.323,2.15 (inactive),0.0752 (inactive),-1.12
Cc1ccc(S[C@]2(C(=O)O)CC(=O)N(C3Cc4ccccc4C3)[C@@H]2c2ccc(CO)cc2)cc1,-0.0458 (inactive),0.212,3.54 (inactive),-0.273 (inactive),0.385 (inactive),-0.333 (inactive),-0.401,-0.0451 (inactive),-0.498 (inactive),1.58
COC(=O)[C@@]1(Cc2ccc(F)cc2)[C@H]2c3cc(C(=O)N4CCCC4)n(CCc4ccc(O)c(O)c4)c3C[C@H]2CN1C(=O)c1ccccc1,-1.04 (inactive),1.09,2.9 (inactive),0.5 (inactive),0.718 (inactive),0.936 (inactive),-0.243,-4.14 (inactive),-7.52 (inactive),-6.63
C=C[C@@H](COC(C)=O)N(C(=O)OC(C)(C)C)S(=O)(=O)c1ccc(Br)cc1,0.336 (inactive),-0.105,0.478 (inactive),-0.145 (inactive),0.14 (inactive),0.0566 (inactive),-0.178,-1.47 (inactive),-0.744 (inactive),-1.23
COCCOC(=O)N1C(=O)[C@@]2(c3cc(C#CC4=CCCCC4)ccc31)[C@H](c1ccccc1OCCO)N1[C@H](c3ccccc3)[C@H](c3ccccc3)OC(=O)[C@H]1[C@@H]2C(=O)Nc1nc2ccccc2s1,-0.541 (inactive),0.287,3.53 (inactive),1.72 (inactive),-0.507 (inactive),1.54 (inactive),-0.168,1.59 (inactive),0.571 (inactive),1.41
COc1cccc(/C=C/C=O)c1,1.46 (inactive),0.212,0.206 (inactive),-0.11 (inactive),-0.648 (inactive),-0.0641 (inactive),0.0159,-0.759 (inactive),-0.228 (inactive),0.985
COc1ccc(CCNC(=O)[C@@]2(Sc3ccc(C)cc3)CC(=O)N(C3Cc4ccccc4C3)[C@@H]2c2ccc(CO)cc2)cc1,-0.336 (inactive),0.366,4.53 (inactive),-0.205 (inactive),-0.0174 (inactive),-0.874 (inactive),1.66,-2.19 (inactive),-1.05 (inactive),-4.9
CCOC(=O)C[C@H]1[C@H](OC(=O)Cc2ccc3c(c2)OCO3)[C@@H](NC(=O)CC(C)C)c2cc(OCCCO)ccc2N1C(=O)Cc1ccc(OC)cc1,2.26 (inactive),-0.145,6.25 (inactive),-0.537 (inactive),-1.07 (inactive),-1.3 (inactive),1.72,0.163 (inactive),0.781 (inactive),1.15
CC(C)OC(=O)C=C1C[C@@H](c2ccc(C(F)(F)F)cc2)O[C@@H](c2ccc(C(F)(F)F)cc2)O1,0.609 (inactive),-0.0954,2.79 (inactive),-0.301 (inactive),-0.101 (inactive),-1.05 (inactive),0.569,0.283 (inactive),-0.175 (inactive),-0.0582
CC(C)C(CO)N1C(=O)[C@@H]2C3C(=O)OCCC/C=C\[C@H]3OC23C=CCN(C(C)(C)C)C(=O)[C@@H]13 (stereo not given in full),-0.69 (inactive),-0.142,0.502 (inactive),0.488 (inactive),0.441 (inactive),0.478 (inactive),-0.668,1.57 (inactive),0.339 (inactive),2.34
CCCCCCCCCCC(O)C1C=CC2C(=O)N(C)C(=O)C2N1Nc1ccc([N+](=O)[O-])cc1[N+](=O)[O-] (stereo not given),-1.97 (inactive),0.407,13.8 (active),4.31 (inactive),-0.607 (inactive),2.59 (inactive),-0.506,0.402 (inactive),0.328 (inactive),-0.414
CC(C)(C)N1CC=CC23O[C@@H]4C=CCOC(=O)[C@@H]4[C@H]2C(=O)N(CCCCCCO)[C@@H]3C1=O (stereo not given in full),-0.348 (inactive),-0.108,1.69 (inactive),0.127 (inactive),0.935 (inactive),0.381 (inactive),-0.613,0.959 (inactive),-0.503 (inactive),1.47
CCCNC(=O)[C@@H]1c2ccccc2C(=O)N(C(C)C)[C@H]1c1ccc(CO)cc1,0.737 (inactive),0.202,1.67 (inactive),-0.1 (inactive),0.21 (inactive),-0.21 (inactive),-0.0878,0.162 (inactive),0.514 (inactive),-0.0547
C=CCC(OC(C)=O)[C@@H]1[C@@H](N(Cc2cc3ccccc3o2)C(=O)Cc2ccc(F)cc2)c2cc(OCCCO)ccc2N1C(=O)c1ccc2ccccc2c1 (stereo not given in full),-0.959 (inactive),0.106,1.18 (inactive),0.305 (inactive),-0.97 (inactive),0.112 (inactive),-0.448,0.512 (inactive),0.957 (inactive),2.34
CC(CO)N1C(=O)[C@@H]2[C@H]3C(=O)OCC=C[C@H]3OC23C=CCN(C(C)(C)C)C(=O)[C@@H]13 (stereo not given in full),-0.771 (inactive),-0.407,0.16 (inactive),-0.0471 (inactive),-0.0717 (inactive),-0.23 (inactive),-0.105,0.566 (inactive),0.401 (inactive),1.43
C=CCN1C(=O)[C@@]2(O[C@@H](CCn3cc([C@H](O)c4ccccc4)nn3)[C@H]([Si](C)(C)c3ccc(OC)cc3)[C@H]2C)c2cc(N3CCC3=O)ccc21,0.359 (inactive),-0.189,14.4 (active),1.98 (inactive),0.292 (inactive),1.01 (inactive),-0.266,0.631 (inactive),-0.498 (inactive),0.0158
O=C(NCCCCCNC(=O)/C(Cc1ccccc1)=N/O)OCc1ccccc1,2 (inactive),-0.696,11 (active),-0.43 (inactive),0.003 (inactive),-2.25 (inactive),1.19,0.53 (inactive),0.0195 (inactive),-1.35
O=C(NCc1ccccc1)[C@@H]1c2ccccc2C(=O)N(Cc2ccccc2C(F)(F)F)[C@H]1c1ccc(CO)cc1,0.546 (inactive),-0.0731,3.68 (inactive),0.75 (inactive),1.53 (inactive),0.207 (inactive),0.0835,-1.13 (inactive),0.914 (inactive),-0.366
COc1ccc([Si](C)(C)[C@@H]2[C@@H](CC(=O)N(CCO)Cc3ccccc3)O[C@]3(C(=O)N(c4ccccc4)c4ccccc43)[C@H]2C)cc1,1.3 (inactive),0.201,9.05 (active),1.2 (inactive),-1.43 (inactive),0.303 (inactive),1.73,-0.0719 (inactive),0.574 (inactive),-1.55
COc1ccccc1CN1C(=O)c2ccccc2[C@@]2(Cc3ccccc3N(CC(F)(F)F)C2=O)[C@@H]1c1ccc(CO)cc1,0.254 (inactive),0.0623,0.252 (inactive),0.633 (inactive),-1.9 (inactive),0.206 (inactive),-0.309,-0.802 (inactive),-0.565 (inactive),-0.154
COCCOC(=O)N1C(=O)[C@@]2(c3cc(C#CC4=CCCCC4)ccc31)[C@H](C(N)=O)[C@H]1C(=O)O[C@H](c3ccccc3)[C@H](c3ccccc3)N1[C@@H]2c1ccccc1OCCO,-0.172 (inactive),0.199,3.63 (inactive),2.55 (inactive),0.629 (inactive),2.15 (inactive),-0.332,2.16 (inactive),0.932 (inactive),1.42
